Measurements from ChEMBL document CHEMBL3988442, “University of Dundee, Small-Polar-MMV Screening Library” (2021).

Experiments:
[1] = target: T1, Aspartate--tRNA(Asp/Asn) ligase (Mycobacterium tuberculosis (strain ATCC 25618 / H37Rv)) (UniProt P9WFW3); test: Assay for Asp RNA synthetase-1 from Mycobacterium tuberculosis; type: functional; design: scale not given: direction of the effect not stated beside the values; conditions: 30 µM; further: in the data most compounds retested in dose-response had high values
T1 sequence (whole entry): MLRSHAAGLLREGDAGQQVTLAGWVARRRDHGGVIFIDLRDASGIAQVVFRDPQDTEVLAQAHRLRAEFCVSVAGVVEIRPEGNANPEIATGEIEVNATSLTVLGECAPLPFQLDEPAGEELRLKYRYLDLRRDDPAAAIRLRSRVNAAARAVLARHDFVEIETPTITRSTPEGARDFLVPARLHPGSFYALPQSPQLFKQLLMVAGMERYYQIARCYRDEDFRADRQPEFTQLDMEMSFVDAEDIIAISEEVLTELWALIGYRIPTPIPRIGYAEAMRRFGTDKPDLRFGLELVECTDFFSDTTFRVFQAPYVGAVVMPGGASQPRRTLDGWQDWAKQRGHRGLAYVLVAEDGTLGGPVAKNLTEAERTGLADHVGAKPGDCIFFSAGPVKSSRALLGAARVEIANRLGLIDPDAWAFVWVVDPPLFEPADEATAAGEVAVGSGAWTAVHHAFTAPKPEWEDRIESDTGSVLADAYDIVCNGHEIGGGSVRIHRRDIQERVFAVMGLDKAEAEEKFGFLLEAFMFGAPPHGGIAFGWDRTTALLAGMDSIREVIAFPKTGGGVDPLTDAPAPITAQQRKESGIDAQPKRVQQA

[2] = target: Shiga toxin 2 (Escherichia coli O157:H7) (UniProt P09385+P09386); test: E. coli 0.157:H7 Shiga Toxin SOP - stx2 screening assay; type: functional; design: scale not given: direction of the effect not stated beside the values; conditions: 30 µM

Q: Which results are given for `CN(C)[C@@H]1CCN(C(=O)NC2CCCC2)[C@H]1Cc1cnn(C)c1`?
A: Percent Effect [1]: -2.75%; Percent Effect [2]: -11.7%

Q: What does the source list for `Cc1nn(C)c(C)c1C1CCCN1Cc1nc(-c2ccco2)oc1C` (stereo not drawn)?
A: Percent Effect [1]: -1.54%; Percent Effect [2]: 22.6%

Q: With `CN1CCN(CCO)C(=O)C12CCN(Cc1ccsc1)CC2` as the compound, how does the Percent Effect [1] read?
A: -3.89%

Q: What about the Percent Effect [2] of the same compound?
A: -1.74%

Q: For `O=C(Nc1ccc(N2CCCC2)nc1)N1CCc2ccccc2C1`, which Percent Effect [1] is on record?
A: 2.91%

Q: And the Percent Effect [2]?
A: -147%

Q: With `CC(NC(=O)CSCC(=O)Nc1ccccc1)c1ccccc1` (stereo not drawn) as the compound, how does the Percent Effect [1] read?
A: 3.01%

Q: What about the Percent Effect [2] of the same compound?
A: 16.8%

Q: Which Percent Effect [1] does the source give for `NC(=O)COc1cccc(C(=O)N2CCCC(n3cccn3)C2)c1` (stereo not drawn) here?
A: -6%

Q: What about the Percent Effect [2] of the same compound?
A: -18.8%

Q: How did the Percent Effect [1] turn out when `CN(C)CCO[C@@H]1CC[C@H]2[C@H]1OCCN2C(=O)CCc1ccccc1` was run?
A: -1.17%

Q: What about the Percent Effect [2] of the same compound?
A: -27.7%

Q: Which results are given for `Fc1ccc(CN2CCCC2Cn2cccn2)c2ncccc12` (stereo not drawn)?
A: Percent Effect [1]: -2.13%; Percent Effect [2]: -3.45%

Q: Which Percent Effect [1] does the source give for `COCCN1CCCN(C(=O)NC(C)Cn2ccnc2)CC1` (stereo not drawn) here?
A: -1.32%

Q: And the Percent Effect [2]?
A: -14.7%
